Our source for the growth values is PubChem BioAssay (NCI).

Among the test systems are HCT-15 colon; HT29 colon; SNB-75 CNS; SNB-19 CNS; U251 CNS; PC-3 prostate; SK-MEL-5 melanoma; UACC-62 melanoma; LOX IMVI melanoma; SK-MEL-28 melanoma; SK-MEL-2 melanoma; EKVX NSCLC; SN12C renal; UO-31 renal; TK-10 renal; ACHN renal; CAKI-1 renal; A498 renal; CCRF-CEM leukemia; MOLT-4 leukemia.
Assay in all cases: NCI-60 one-dose screen, 48 h (100 = growth as untreated, 0 = no growth, -100 = all killed)
Settings in all cases: 10 µM unless noted

Several values for one entry are separate records, joined by “and”; a condition that tells them apart may be missing. Equal values may be shown once. About 83,000 compounds went through this panel and 20% of them were active in at least one assay; those are over-represented in the sample as a whole.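 The test compound was applied at a single concentration to cells in 96-well plates for 48 hours, and percent growth was recorded.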 Activity calls are given as the source filed them. Rule for the calls: active = growth percent below 10; inactive = the rest.

Take `CCN1CCN(CCNc2nccc(-c3c(-c4cccc(O)c4)nc4sccn34)n2)S1(=O)=O`: the growth is 67.7% (inactive) and 59% (inactive) with HCT-15 colon; 45.3% (inactive) and 50.4% (inactive) in the experiment with HT29 colon; 62.6% (inactive) and 50.2% (inactive) with SNB-75 CNS; 104% (inactive) and 117% (inactive) with SNB-19 CNS; 90.4% (inactive) and 93.2% (inactive) in the experiment on U251 CNS; 63.9% (inactive) and 77.9% (inactive) in the experiment with PC-3 prostate. Besides, the growth in the experiment with SK-MEL-5 melanoma was 51% (inactive) and 32.4% (inactive); with UACC-62 melanoma, 0.351% (active) and 0.223% (active); in the experiment with LOX IMVI melanoma, 37.7% (inactive) and 30.9% (inactive); with SK-MEL-28 melanoma, 23.7% (inactive) and 20.5% (inactive); with SK-MEL-2 melanoma, 11.2% (inactive) and 27.5% (inactive); with EKVX NSCLC, 110% (inactive) and 111% (inactive). For the same compound, the growth in the experiment on SN12C renal is 75.8% (inactive) and 66.7% (inactive); in the experiment on UO-31 renal, 67.9% (inactive) and 58.3% (inactive); in the experiment on TK-10 renal, 92.8% (inactive); in the experiment on ACHN renal, 47.5% (inactive) and 33.5% (inactive); in the experiment on CAKI-1 renal, 44.2% (inactive) and 34% (inactive); with A498 renal it was 74.2% (inactive) and 66.8% (inactive). Also, the growth was 67.4% (inactive) and 62.1% (inactive) in the experiment on CCRF-CEM leukemia; 89.7% (inactive) and 81.7% (inactive) in the experiment on MOLT-4 leukemia.

For the compound `COc1ccc(CCN(C)CCCC(C#N)(c2ccc(OC)c(OC)c2)C(C)C)cc1OC` (stereo not given), the growth in the experiment on HCT-15 colon is 94% (inactive) and 86.4% (inactive) and 101% (inactive); in the experiment on HT29 colon, 79.2% (inactive) and 74.7% (inactive) and 93.8% (inactive); in the experiment with SNB-75 CNS, 65% (inactive) and -24.5% (active) and 86.8% (inactive); with SNB-19 CNS it was 107% (inactive) and 101% (inactive) and 105% (inactive); with U251 CNS, 90.4% (inactive) and 95.2% (inactive) and 99.9% (inactive); in the experiment on PC-3 prostate, 76.3% (inactive) and 68.4% (inactive) and 95.5% (inactive). The growth with SK-MEL-5 melanoma is 94% (inactive) and 99.8% (inactive) and 101% (inactive); with UACC-62 melanoma, 106% (inactive) and 97% (inactive) and 101% (inactive); with LOX IMVI melanoma, 92.3% (inactive) and 95.4% (inactive) and 92.7% (inactive); with SK-MEL-28 melanoma it was 106% (inactive) and 99.7% (inactive); in the experiment with SK-MEL-2 melanoma, 93.5% (inactive) and 109% (inactive); in the experiment on EKVX NSCLC, 92.1% (inactive) and 90.3% (inactive) and 98.6% (inactive). Also, the growth with SN12C renal is 92.7% (inactive) and 107% (inactive) and 109% (inactive); in the experiment on UO-31 renal, 63.4% (inactive) and 86.6% (inactive) and 81.2% (inactive); in the experiment on TK-10 renal, 97.1% (inactive) and 127% (inactive) and 95.8% (inactive); in the experiment on ACHN renal, 93.2% (inactive) and 95.8% (inactive); in the experiment with CAKI-1 renal, 73% (inactive) and 79.3% (inactive) and 94.5% (inactive); with A498 renal, 56.5% (inactive) and 96.5% (inactive) and 75.5% (inactive). Further, the growth in the experiment on CCRF-CEM leukemia is 95% (inactive) and 86.2% (inactive) and 97.9% (inactive); in the experiment on MOLT-4 leukemia, 72.9% (inactive) and 83.8% (inactive) and 95.8% (inactive).

Turning to `O=[N+]([O-])c1ccc2nc3c4ccccc4c4ccccc4c3nc2c1`, the growth in the experiment with HCT-15 colon was 80.8% (inactive); with HT29 colon it was 74.6% (inactive); in the experiment on SNB-75 CNS it was 74.4% (inactive); in the experiment with SNB-19 CNS it was 89.2% (inactive); with U251 CNS, 62.3% (inactive); in the experiment on PC-3 prostate, 55.1% (inactive). Besides, the growth was 76.8% (inactive) with SK-MEL-5 melanoma; 86.7% (inactive) in the experiment on UACC-62 melanoma; 30.8% (inactive) with LOX IMVI melanoma; 113% (inactive) with SK-MEL-28 melanoma; 97.6% (inactive) with SK-MEL-2 melanoma; 81.8% (inactive) in the experiment on EKVX NSCLC. Also, the growth in the experiment with SN12C renal is 81.9% (inactive); in the experiment on UO-31 renal it was 75.3% (inactive); in the experiment with TK-10 renal, 67.8% (inactive); with ACHN renal, 57.3% (inactive); with CAKI-1 renal, 77.9% (inactive); in the experiment with A498 renal it was -39.8% (active). The growth is 63.1% (inactive) with CCRF-CEM leukemia and 89.7% (inactive) in the experiment on MOLT-4 leukemia.

As to `O=C(O)CCCCc1ccc([N+](=O)[O-])cc1`, the growth with HCT-15 colon was 101% (inactive); with HT29 colon, 105% (inactive) and 98.1% (inactive); with SNB-75 CNS, 98.7% (inactive) and 89.7% (inactive); in the experiment with SNB-19 CNS it was 101% (inactive) and 105% (inactive); in the experiment on U251 CNS it was 97.4% (inactive) and 108% (inactive); in the experiment with PC-3 prostate it was 88.5% (inactive) and 86.5% (inactive). In addition, the growth in the experiment with SK-MEL-5 melanoma was 107% (inactive) and 105% (inactive); in the experiment on UACC-62 melanoma, 104% (inactive) and 90.4% (inactive); in the experiment on LOX IMVI melanoma it was 92.7% (inactive) and 107% (inactive); in the experiment with SK-MEL-28 melanoma, 113% (inactive) and 107% (inactive); in the experiment with SK-MEL-2 melanoma it was 98.9% (inactive) and 113% (inactive); in the experiment with EKVX NSCLC, 107% (inactive) and 126% (inactive). Further, the growth with SN12C renal is 98.9% (inactive) and 96.5% (inactive); in the experiment with UO-31 renal, 82.4% (inactive) and 73.3% (inactive); with TK-10 renal it was 106% (inactive) and 99.4% (inactive); with ACHN renal, 103% (inactive) and 98.5% (inactive); in the experiment with CAKI-1 renal, 107% (inactive) and 102% (inactive); in the experiment on A498 renal, 84.4% (inactive) and 127% (inactive). The growth in the experiment on CCRF-CEM leukemia was 97.1% (inactive) and 91.2% (inactive); with MOLT-4 leukemia it was 99.4% (inactive) and 88.5% (inactive).
